Compound activity (PubChem)
Lamin A splicing – changes lamin A minigene splicing in HeLa cells. Potency, µM (top dose mostly 46.1 µM), without a hit: at the highest dose ratio change, negative = inhibition, most hits filed as inhibitors. HeLa LMNA splicing GFP/RFP minigene ratio, 48 h. hit rate 0.01% among 200,000; active = well fitted inhibition curve with a large enough effect in the signal ratio, with a control signal flat, not every such curve was filed as active; inconclusive = small, poorly fitted or top-dose-only effect, or effect the other way, or a change in a side signal; the % refers to the signal ratio; note: potency is the fitted concentration of half-maximal effect; % is set by controls: 0 for no effect and ±100 for the full control effect
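S3 HeLa stable clones carrying a lamin A-EGFP splicing minigene plus DsRed2 were seeded at 600 cells/well in Opti-MEM with 2% FBS, pin-dosed and incubated 48 h at 37°C. Acumen cytometry (488 nm) gave the GFP/RFP total-intensity ratio.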
KDM4E inh – JMJD2E (human) inhibition; JMJD2E catalytic domain, FDH-coupled NADH fluorescence (FDH is formaldehyde dehydrogenase); Potency, µM (series often up to 57.1 µM), for inactives: at the top dose activity change, negative = inhibition, usual class: inhibitors; hit rate 1.6% among 230,000; AID 2147; active = well fitted inhibition curve with a large enough effect, not every such curve was filed as active; inconclusive = small, poorly fitted or top-dose-only effect, or another doubt; inactive = no such curve, though single readings can be large or run the other way;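 note: potency is the fitted concentration of half-maximal effect; 0% = wells with enzyme and -100% = buffer wells without enzyme; nearly all actives have a fitted effect of over 50% in size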
Target sequence (B2RXH2 1-337 limits assumed): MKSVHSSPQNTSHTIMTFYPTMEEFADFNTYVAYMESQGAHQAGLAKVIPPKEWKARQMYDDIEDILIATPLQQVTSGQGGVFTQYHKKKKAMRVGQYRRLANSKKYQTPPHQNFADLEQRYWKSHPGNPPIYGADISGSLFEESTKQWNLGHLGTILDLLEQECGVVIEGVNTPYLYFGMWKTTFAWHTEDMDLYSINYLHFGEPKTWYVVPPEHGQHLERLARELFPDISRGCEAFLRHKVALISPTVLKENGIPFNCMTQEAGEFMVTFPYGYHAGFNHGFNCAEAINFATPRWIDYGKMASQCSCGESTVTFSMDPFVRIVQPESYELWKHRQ
Tau fluor cs – counter-screen for tau fibril formation inhibitors; Potency, µM (top dose mostly 57.7 µM), for the others: at the highest dose activity change, negative = decrease; tau K18 P301L Alexa594 fluorescence, heparin fibrillization; AID 1463; hit rate 0.93% among 280,000; note: potency is the fitted concentration of half-maximal effect; % is set by controls: 0 for no effect and ±100 for the full control effect; nearly all actives have a fitted effect of over 55% in size
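Human tau K18 P301L (15 uM unlabeled, 0.24 uM Alexa 594-labeled) in 100 mM sodium acetate pH 7 with 20 uM heparin, 6 hr at 37 C. ThT 30 uM added, 1 hr ambient; Alexa 594 FP and total fluorescence read at 555/632 nm.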
Tau FP inhib – tau fibrillization inhibition (FP) | K18 P301L tau heparin fibrillization, Alexa594 FP, 6 h | Potency, µM (series often up to 57.7 µM), without a hit: at the top dose activity, negative = inhibition, most hits filed as inhibitors | hit rate 0.39% among 280,000 | AID 1468; note: potency is the fitted concentration of half-maximal effect; % is set by controls: 0 for no effect and ±100 for the full control effect; nearly all actives have a fitted effect of over 55% in size
Target sequence (P10636 561-689 P618L limits assumed): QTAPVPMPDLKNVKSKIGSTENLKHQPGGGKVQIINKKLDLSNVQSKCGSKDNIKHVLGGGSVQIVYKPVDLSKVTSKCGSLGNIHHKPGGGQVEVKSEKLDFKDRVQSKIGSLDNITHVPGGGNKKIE
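Human tau K18 […] P301L fragment, 15 uM unlabeled plus 0.24 uM Alexa 594-labeled tau (final), with compound and 20 uM heparin in 100 mM sodium acetate pH 7; 6 hr at 37 C, then Alexa 594 FP read.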
Tau fibril ThT – blocks human tau fibril formation measured by thioflavin T; P10636; recombinant tau K18 P301L (four-repeat tau fragment), heparin-induced fibrillization, ThT fluorescence; Potency, µM (titrated, usually from 57.4 µM), for the others: at the top dose activity, negative = inhibition, usual class: inhibitors; hit rate 2.1% among 270,000; AID 1460; note: potency is the fitted concentration of half-maximal effect; % is set by controls: 0 for no effect and ±100 for the full control effect; nearly all actives have a fitted effect of over 55% in size
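Recombinant human tau K18 fragment […] carrying P301L, 15 uM unlabeled plus 0.24 uM Alexa 594-labeled, was fibrillized with 20 uM heparin in 100 mM sodium acetate pH 7 for 6 hr at 37 C; 30 uM ThT fluorescence read after 1 hr.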
CBFb RUNX1 block – inhibitors of human CBF-beta and RUNX1 interaction; AlphaScreen CBFb-His/RUNX1-biotin binding, biochemical; Potency, µM (top dose mostly 59.8 µM), without a hit: top-dose activity, negative = inhibition, usual class: inhibitors; 230,000 tested, under 10 active; AID 1477; note: % of control where 0% means no effect
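CBFb-His/RUNX1-biotin, 30 nM each, preincubated 20 min RT; compound 15 min RT; Ni + streptavidin beads 50 ng each, 90 min RT; AlphaScreen read.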
* = called active by the depositor; ? = inconclusive; / = not tested or not shown; [ ] = remark or other dose. The list is not random: actives were taken first. Their share in the collection is about 3.2%. Unless noted, calls come from the whole dose curve; as a rule, active = well fitted curve in the direction sought with a large enough effect; inconclusive = small, poorly fitted or top-dose-only effect, or another doubt; inactive = no such curve, though single readings can be large; an effect the other way counts as inactive or inconclusive.

SMILES | Lamin A splicing | KDM4E inh | Tau fluor cs | Tau FP inhib | Tau fibril ThT | CBFb RUNX1 block
C[C@@]1(C(NC(=O)c2ccc(-c3ccccc3)cc2)c2ccc(Cl)cc2)C[C@H]1C1CCCCC1 (stereo partly specified) | / | 14.4% | -6.2% | -4.6% | -9.8% | 8.8%
O=c1c(=O)n(-c2ccccc2)ccn1Cc1cccc(C(F)(F)F)c1 | ? | / | -11.3% | ? | -1.8% | /
Cc1cccc(NC(=S)NNC(=O)c2cccc([N+](=O)[O-])c2)c1 | / | 4.4% | -23.2% | 10.1% | ? | 0.1%
Cc1n[nH]c(C)c1Sc1ccccc1N=Cc1cc([N+](=O)[O-])ccc1O | 15.2% | 0.1% | -8.1% | 1.0% | -19.8% | 1.5%
CSCC[C@H](NC(=O)[C@H](CC(C)C)N1CCC(NC(=O)[C@@H](NC(=O)[C@H](Cc2ccccc2)NC(=O)[C@H](CO)NC(=O)[C@H](CC(=O)O)NC(=O)[C@@H](N)CCCCN)C(C)C)C1=O)C(N)=O (stereo partly specified) | / | / | / | / | / | 12.5%
CC(C)C[C@H](NC(=O)[C@H](CC(C)C)NC(=O)[C@H](Cc1ccccc1)NC(=O)[C@@H](N)CO)C(=O)N[C@@H](CCCNC(=N)N)C(=O)N[C@@H](CC(N)=O)C(=O)N1CCC[C@H]1C(=O)N[C@@H](CC(N)=O)C(=O)N[C@@H](CC(=O)O)C(=O)N[C@@H](CCCCN)C(=O)N[C@@H](Cc1ccc(O)cc1)C(=O)N[C@@H](CCC(=O)O)C(=O)N1CCC[C@H]1C(=O)N[C@@H](Cc1ccccc1)C(=O)O | / | / | / | / | / | 22.9%
Cc1ccc(N2NC(=O)/C(=C/c3ccc(-c4ccc(Cl)c(C(=O)O)c4)o3)C2=O)cc1 | / | -1.3% | ? | -1.0% | ? | 3.3%
CCN1C(=O)/C(=c2\sc3nc(=O)c(Cc4ccccc4)nn3c2=O)c2ccccc21 | / | -10.3% | -13.7% | -16.6% | 20µM* | -28.3%
Cc1ccc(S(=O)(=O)Nc2nc3ccccc3nc2Nc2cccc(S(=O)(=O)N3CCCC3)c2)cc1 | ? | ? | -21.7% | 12.6% | ? | 4.8%
CCC(=O)Oc1ccc(/C=C(\C#N)c2nc3ccccc3[nH]2)cc1OC | / | / | ? | -4.6% | ? | /
Cc1[nH]nc(Nc2ccc(Br)cc2)c1[N+](=O)[O-] | / | -13.4% | -28.1% | -2.0% | 6.31µM* | 1.5%
CN1C(=O)C2CCCCN2c2ccc(C(=O)NCc3ccccc3Br)cc21 (stereo unspecified) | ? | / | -17.6% | 13.0% | -9.2% | /
COCCNc1nc(-c2ccccc2CN(C)C)nc2ccccc12 | -5.7% | -8.7% | -6.7% | 1.5% | -2.0% | /
CN(C)c1ccc(/C=N\NC(=S)SCN2C(=O)C3CCC(C)(C2=O)C3(C)C)cc1 (stereo unspecified) | -0.8% | ? | 12.6µM*[quencher] | 7.3% | 8.91µM* | 3.4%
Cc1ccc(S(=O)(=O)c2cn(CC(=O)Nc3ccccc3C)c3cc4c(cc3c2=O)OCO4)cc1 | / | / | -13.1% | 0.4% | ? | /
COc1ccc(-c2cc(-c3ccccc3O)[nH]n2)cc1OC | 3.6% | -3.1% | ? | ? | ? | -5.6%
Oc1ccc(Br)cc1/C=N/Nc1nc(N2CCCCC2)nc(N2CCOCC2)n1 | 10.8%[46 µM] | -15.3% | ? | ? | -0.7% | 0.0%
CC1(OC(=O)CCc2ccccc2)C(=O)C=C2C=C(c3ccc(C#N)cc3)N(C3CCCC3)C=C2C1=O (stereo unspecified) | -8.4%[9.22 µM] | 20µM* | -13.2%[11.6 µM] | 0.1%[11.6 µM] | ? | 13.2%[13.1 µM]
O=C(/C=C/c1ccc(Cl)cc1)N1CCN(c2ccc(Cl)cc2[N+](=O)[O-])CC1 | -16.4% | -3.5% | -19.8% | 1.8% | 7.94µM* | 5.5%
COc1ccc(-c2coc3cc(O)ccc3c2=O)c(O)c1O | / | 11.2µM* | 12.6µM*[quencher] | 15.8µM* | 10µM* | /
Cc1ccc2scc(N3CCc4ccccc4C3)c(=O)c2c1 | -16.7%[46 µM] | / | ? | ? | 7.08µM* | /
COc1cccc(/C=N/Nc2nnc3c(n2)[nH]c2ccccc23)c1OC | / | 10.1% | -2.6% | -2.7% | / | 9.8%
Nc1nnc(SCC(=O)Nc2ccccc2C(F)(F)F)s1 | / | / | -3.1% | 9.9% | -7.2% | /
COc1ccc(-n2c(C)c3c(OC)cccc(=O)c3c2C)cc1 | -2.9% | -3.2% | -22.7% | ? | 17.8µM* | -14.1%
Cc1ccc2c(c1)c(=O)c1c3n2CCN(C(=O)CCl)C3CC1 (stereo unspecified) | 13.2% | ? | ? | ? | 14.1µM* | ?
SMILES | Lamin A splicing | KDM4E inh | Tau fluor cs | Tau FP inhib | Tau fibril ThT | CBFb RUNX1 block
COC1=C(N)C(=O)c2nc(-c3nc(C(=O)O)c(C)c(-c4ccc(OC)c(OC)c4O)c3N)ccc2C1=O | ? | 331.2% | ? | ? | 15.8µM* | -5.5%
COc1ccc(Br)cc1CNC(=O)CCSCc1ccc(C)cc1 | 2.1%[46 µM] | / | -23.2% | -13.2% | -14.6% | /
COc1ccc(/C=N/NC(=O)CCn2c3ccccc3c3ccccc32)cc1O | ? | -3.0% | 17.8µM*[quencher] | -9.5% | ? | 1.6%
C/C(=N/Nc1ccc(F)cc1)c1ccc(Cl)s1 | 6.2% | -14.0% | 14.1µM*[quencher] | 7.4% | ? | -1.6%
Cc1cncn1CCc1nc2c3ccccc3nc(SCC(=O)Nc3ccccc3F)n2n1 | ? | / | -8.0% | -7.7% | -11.5% | /
Cc1[nH]c2ccccc2c1/C=N/Nc1ccc([N+](=O)[O-])cc1 | ? | 0.2% | -1.3% | 4.3% | 0.3% | 5.8%
Oc1ccccc1C1Nc2cccc3cccc(c23)N1 | 10.3% | 3.3% | 11.2% | 6.3% | 7.0% | -2.7%
N#Cc1ccc(-c2ccco2)nc1SCC(=O)c1ccc(Cl)cc1 | ? | ? | ? | -3.7% | 5.01µM* | -12.3%
COc1ccc([C@H]2OCC3C2CO[C@@H]3c2ccc(OC)c(OC)c2)cc1OC (stereo partly specified) | / | / | / | / | / | 0.0%
COc1ccc(OC)c(NC(=O)c2cc3c(Cl)nc4ccccc4c3s2)c1 | -8.9% | 3.8% | -18.5% | 8.7% | -6.2% | 8.5%
COc1ccc(OC)c(N=c2ssnc2Cl)c1 | 5.2% | 12.6µM* | -26.2% | ? | 11.2µM* | -15.9%
OCC1OC(n2cnc3c(=S)nc[nH]c32)C(O)C1O (stereo unspecified) | ? | ? | -1.8% | -3.4% | -0.8% | /
COC(=O)c1cc2sc(C)cc2n1CC(=O)Nc1ccc(C)c(C)c1 | / | / | -19.0% | -13.0% | -11.0% | /
CN(C)c1ccc(/C=N/Nc2ccc(-n3ccnc3)nn2)cc1 | -12.5% | -5.7% | ? | -9.4% | 5.01µM* | -13.6%
COc1cc(/C=N/NC(=O)CSc2cc(C)c(Br)cc2C)ccc1O | ? | 5.8% | 25.1µM*[quencher] | 1.2% | ? | -6.2%
CCNc1ccc(Br)cc(C(=O)/C=C/c2ccc3c(c2)OCO3)c1=O | ? | 14.1µM* | ? | ? | 11.2µM* | ?
Fc1ccc(/C=N/NC2=Nc3cccc4cccc2c34)cc1 | ? | 10.3% | ? | 6.2% | 2.24µM* | -19.4%
